# Data published in ChEMBL document CHEMBL3988442, “University of Dundee, Small-Polar-MMV Screening Library” (2021).
# Tested on: Trypanosoma cruzi
# Assay: Trypanosoma cruzi phosphomannomutase and mannose-1-phosphate guanylyltransferase assay
# Type: functional
# Parameters: scale not given: direction of the effect not stated beside the values
# Conditions: 10 µM
row,Compound,Percent Effect
1,O=C(NC[C@]12COC[C@H]1CN(Cc1nccs1)C2)c1ccccc1,3.34%
2,CCc1cnc(CNc2ccc(C(=O)N3CCCC(C)C3)cc2C)o1 (centres undefined),-0.936%
3,Cc1cc(C[C@@H]2COC[C@@H]2NC(=O)CN2CCCC2)on1,1.96%
4,Fc1cccc(Oc2ccc(CNCC3CNc4ccnn4C3)cn2)c1 (centres undefined),10.5%
5,Cn1cccc1C(=O)N1CCN(Cc2ccncc2)c2ncccc2C1,-4.83%
6,CC(=O)Nc1nc(C(=O)N2CCCC(n3ccnc3)C2)cs1 (centres undefined),-6.44%
7,CN(C)C1CCN(C(=O)NCc2ccc(Cn3cncn3)cc2)CC1,9.85%
8,NC(=O)CN1CCCN(C(=O)c2ccn(-c3cccc(F)c3)n2)CC1,-3.01%
9,COCCCC1(CO)CCCN(CCS(C)(=O)=O)C1 (centres undefined),0%
10,CC1CCCCN1c1nc2c(c(=O)[nH]1)CCN(Cc1cccnc1)C2 (centres undefined),0.79%
11,Cc1cc(CC(=O)N(CC2CN(C)CCO2)c2nccs2)no1 (centres undefined),6.41%
12,CC(C)NC(=O)N1CCN(S(=O)(=O)C2CC2)CC2(CC(=O)N(C)C2)C1 (centres undefined),5.23%
13,CCCNC(=O)N1CCN(Cc2cc(C)no2)CC1,6.07%
14,O=C(COCc1ccccc1Cl)N1CCCC(n2cccn2)C1 (centres undefined),-1.08%
15,O=C(CN1CCCCC1Cn1cccn1)NC1CCN(C2CC2)CC1 (centres undefined),-1.16%
16,COCC1CC2(CCN(C(=O)c3cc(C)oc3C)CC2)CN1C(C)C (centres undefined),2.15%
17,CCCN(CC(=O)NC)C(=O)c1ccc(-c2ccsc2)nc1C,4.76%
18,COCCN1C[C@H]2CC[C@@]3(N=C(C)N(CC4CC4)C3=O)[C@H]2C1,-0.391%
19,CCO[C@@H]1CC[C@H]2[C@H]1OCCN2C(=O)C1CCOCC1,3.32%
20,O=C(c1cccnc1-n1cccn1)N1CCN(CC2CC2)CC1,-1.54%

# Biological target: T1, Arginase-2, mitochondrial (Homo sapiens) (UniProt P78540)
# T1 sequence (whole entry): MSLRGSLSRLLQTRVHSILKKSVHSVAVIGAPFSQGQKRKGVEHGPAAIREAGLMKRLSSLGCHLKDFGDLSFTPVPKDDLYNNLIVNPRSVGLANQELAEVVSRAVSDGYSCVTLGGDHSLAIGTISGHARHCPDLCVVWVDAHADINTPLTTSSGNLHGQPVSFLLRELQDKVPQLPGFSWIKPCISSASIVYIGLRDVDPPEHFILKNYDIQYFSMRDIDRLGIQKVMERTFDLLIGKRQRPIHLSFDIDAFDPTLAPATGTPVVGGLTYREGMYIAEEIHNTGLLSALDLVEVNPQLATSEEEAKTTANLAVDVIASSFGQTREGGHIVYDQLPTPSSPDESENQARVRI
# Assay: in vitro enzyme assay to detect the production of urea directly proportional to the activity of Arginase II; also: in the data most compounds retested in dose-response had high values
# Type: functional
# Parameters: scale not given: direction of the effect not stated beside the values
# Conditions: 33.3 µM
row,Compound,Percent Effect
1,CC(C(=O)Nc1ccc(N2CCCC2)nc1)n1ccnc1 (centres undefined),-8.82%
2,O=C1N(Cc2ccccc2F)CCCC12CCN(C1CCSCC1)C2 (centres undefined),3.65%
3,Cn1cc(CN2CC3(CCN(C(=O)c4ccoc4)C3)C2)cn1,-1.6%
4,CCOC(=O)NC(CNC(=O)CCc1ccccn1)CC(C)C (centres undefined),2.73%
5,Cc1ccc(C2CSCCN2C(=O)C2=CCCC2)o1 (centres undefined),1.24%
6,Cc1nc(Nc2nccs2)cc(C2CCCN2C2CCOCC2)n1 (centres undefined),-3.48%
7,COCc1cn([C@@H]2c3ccccc3C3(CCNCC3)[C@H]2O)nn1,24.7%
8,N#Cc1ccc(F)c(CN2CCCC2Cn2cnc3ccccc32)c1 (centres undefined),-0.924%
9,O=C(CCCc1ncc(-c2ccccc2)o1)N1CCN(CCO)CC1,3.04%
10,CCn1cnnc1CNC(=O)N(C)Cc1ccc2c(c1)OCCO2,-14.8%
11,COCCNC(=O)C(C)n1cc(Br)cn1 (centres undefined),-2.76%
12,CCn1nc(CC(C)C)cc1C(=O)N1C[C@H](O)[C@@H](N2CCCCC2)C1,4.69%
13,O=C(CN1CCC(c2ccnn2CCO)CC1)NCc1cccs1,1.52%
14,CCOc1ccc(CC(=O)N2CCN(c3nccn3C)CC2)cc1,-7.1%
15,O=C(C1CC1)N1CCCC1C1CCN(Cc2ccccc2)CC1 (centres undefined),-4.73%
16,Cc1nc(C)n(CC2CN(c3ccc(C#N)cn3)CCO2)n1 (centres undefined),1.44%
17,COc1cc(N2C[C@@H]3COC[C@]3(COCc3cccc(C)n3)C2)ncn1,0.955%

row,Compound,Percent Effect
1,COCCN1CCC2(CC1)CC(COC)N(c1ncccn1)C2 (centres undefined),-19.3%
2,O=C(CCOCc1ccccc1)N1CCCC1c1noc(C2CC2)n1 (centres undefined),-10.4%
3,CS(=O)(=O)NCC1CCCN(Cc2ccc(F)c3cccnc23)C1 (centres undefined),-4.14%
4,O=C(NC[C@]12COC[C@H]1CN(Cc1nccs1)C2)c1ccccc1,-6.87%
5,CCc1cnc(CNc2ccc(C(=O)N3CCCC(C)C3)cc2C)o1 (centres undefined),-1.78%
6,Cc1cc(C[C@@H]2COC[C@@H]2NC(=O)CN2CCCC2)on1,-1.82%
7,Fc1cccc(Oc2ccc(CNCC3CNc4ccnn4C3)cn2)c1 (centres undefined),2.85%
8,Cn1cccc1C(=O)N1CCN(Cc2ccncc2)c2ncccc2C1,-57.2%
9,CC(=O)Nc1nc(C(=O)N2CCCC(n3ccnc3)C2)cs1 (centres undefined),3.6%
10,CN(C)C1CCN(C(=O)NCc2ccc(Cn3cncn3)cc2)CC1,-2.38%
11,NC(=O)CN1CCCN(C(=O)c2ccn(-c3cccc(F)c3)n2)CC1,2.21%
12,COCCCC1(CO)CCCN(CCS(C)(=O)=O)C1 (centres undefined),1.36%
13,CC1CCCCN1c1nc2c(c(=O)[nH]1)CCN(Cc1cccnc1)C2 (centres undefined),2.09%
14,Cc1cc(CC(=O)N(CC2CN(C)CCO2)c2nccs2)no1 (centres undefined),2.03%
15,CC(C)NC(=O)N1CCN(S(=O)(=O)C2CC2)CC2(CC(=O)N(C)C2)C1 (centres undefined),-5.81%
16,CCCNC(=O)N1CCN(Cc2cc(C)no2)CC1,-2.16%
17,O=C(COCc1ccccc1Cl)N1CCCC(n2cccn2)C1 (centres undefined),4%
